Nrf2 ARE act: qHTS of Nrf2 Activators; AREc32 ARE-luciferase reporter (MCF7-derived line), luminescence, 24 h; Potency, µM (top dose mostly 46.1 µM), for inactives: at the top dose activation, usual class: activators; hit rate 0.31% among 410,000; note: potency is the fitted concentration of half-maximal effect; % of control where 0% means no effect; nearly all actives have a fitted effect of over 65% in size
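Cells of the AREc32 ARE-luciferase line are plated in OPTI-MEM containing 5% FBS and left overnight at 37 deg C. Compounds are pinned in, incubation continues 24 hr, and firefly luciferase signal is then measured.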
A549 tox-1: Nrf2 qHTS screen for inhibitors: counterscreen for cytotoxicity. AID 504648, 2011. A549 ARE-Fluc cells, CellTiter-Fluor viability, 18-24 h. hit rate 0.16% among 390,000. Potency, µM (top dose mostly 46 µM), for inactives: at the top dose activity change, negative = cytotoxicity, usual class: inhibitors; note: potency is the fitted concentration of half-maximal effect; % is set by controls: 0 for no effect and ±100 for the full control effect
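A549 ARE_Fluc cells in 5% FBS OPTI-MEM were exposed to compounds in concentration-response for 18-24 h at 37 deg C. Viability was read by CellTiter-Fluor fluorescence (Ex 405/Em 525) after 30 min, before the luciferase read.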
miR-21 act: qHTS Assay for Modulators of miRNAs and/orActivators of miR-21; 340,000 tested, under 10 active; Potency, µM (doses to about 38.3 µM), inactives show top-dose activity change, positive = activation, hits mostly activators; AID 2288, 2010; HeLa miR-21 FLuc reporter, luciferase, 48 h;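 note: % of control where 0% means no effect; miR-21 action dims this reporter so a rising signal means less miR-21 action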
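Using DMEM plus 10% FBS, HeLa miR-21-FLuc cells are incubated with test compounds (final up to about 40uM) for 48 hours; firefly luciferase signal is then imaged following reagent-mediated lysis.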
Nrf2 block: Nrf2 qHTS screen for inhibitors; A549 ARE-Fluc reporter, luciferase luminescence, 18-24 h; hit rate 2.1% among 360,000; AID 504444, 2011; Potency, µM (titrated, usually from 46 µM), for inactives: at the top dose activity change, negative = inhibition, hits mostly inhibitors; note: potency is the fitted concentration of half-maximal effect; % is set by controls: 0 for no effect and ±100 for the full control effect; nearly all actives have a fitted effect of over 60% in size
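Cells were seeded and rested 2 h, then exposed to compounds for 18-24 h. CellTiter-Fluor was read first as a viability measure. BugLite was added 15 min before the final luminescent read of ARE-luciferase activity in A549 cells.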
Mito fusion act: qHTS Assay for Small Molecule Inhibitors of Mitochondrial Division or Activators of Mitochondrial Fusion. S. cerevisiae fusion-defective mutant growth rescue, CellTiterGlo 48 h. Potency, µM (highest dose often 46.1 µM), for inactives: at the highest dose growth rescue (activation), usual class: activators. hit rate 0.23% among 320,000. AID 485298, 2010; note: potency is the fitted concentration of half-maximal effect; % of control where 0% means no effect; nearly all actives have a fitted effect of over 45% in size
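Yeast fusion mutant, YPEG (non-fermentable carbon), compound, 48 h at 37C non-permissive; CellTiterGlo added, 10 min RT, luminescence read. Rescued growth = division inhibition.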
FLuc counter 3: Nrf2 qHTS screen for inhibitors: Purified Fluc Biochemical Counterscreen for Hit Validation. purified firefly luciferase, luminescence inhibition. hit rate 4% among 1,400. Potency, µM (highest dose often 57.5 µM), inactives show top-dose activity change, negative = inhibition, most hits filed as inhibitors. shares compounds with Nrf2 block; note: potency is the fitted concentration of half-maximal effect; % is set by controls: 0 for no effect and ±100 for the full control effect; nearly all actives have a fitted effect of over 65% in size
Target sequence (P08659 whole entry, looked up): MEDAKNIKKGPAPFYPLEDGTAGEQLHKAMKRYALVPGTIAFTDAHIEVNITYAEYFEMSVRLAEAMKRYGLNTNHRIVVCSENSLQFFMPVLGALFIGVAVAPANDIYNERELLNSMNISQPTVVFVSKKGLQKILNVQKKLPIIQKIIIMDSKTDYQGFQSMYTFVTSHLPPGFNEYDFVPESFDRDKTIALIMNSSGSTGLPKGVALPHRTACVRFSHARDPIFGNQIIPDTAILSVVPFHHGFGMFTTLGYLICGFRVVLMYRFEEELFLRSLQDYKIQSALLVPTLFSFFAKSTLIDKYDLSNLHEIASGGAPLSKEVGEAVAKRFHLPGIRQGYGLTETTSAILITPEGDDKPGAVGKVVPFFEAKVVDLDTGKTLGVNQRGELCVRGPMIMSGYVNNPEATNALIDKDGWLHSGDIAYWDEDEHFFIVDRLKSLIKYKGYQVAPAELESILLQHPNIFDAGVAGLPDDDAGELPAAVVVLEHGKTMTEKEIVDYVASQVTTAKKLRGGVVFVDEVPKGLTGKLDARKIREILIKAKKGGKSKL
A549 tox-2: Nrf2 qHTS screen for inhibitors: A549 ARE-Fluc Cytotoxicity Counterscreen for Hit Validation | shares compounds with Nrf2 block | A549 ARE-Fluc cells, cytotoxicity counterscreen | Potency, µM (series often up to 46.1 µM), for the others: at the highest dose activity change, negative = cytotoxicity, hits mostly inhibitors | hit rate 2% among 1,400;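 note: potency is the fitted concentration of half-maximal effect; cells exposed to compounds for 18 to 24 hours; % is set by controls: 0 for no effect and ±100 for the full control effect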
ARE-Fluc inh: Nrf2 qHTS screen for inhibitors: Nrf2 A549 ARE-Fluc Confirmation Assay for Hit Validation; shares compounds with Nrf2 block; A549 ARE-firefly luciferase reporter, luminescence; Potency, µM (doses to about 46.1 µM), for inactives: top-dose activity change, negative = inhibition, usual class: inhibitors; hit rate 74% among 1,400; AID 720524, 2013; note: potency is the fitted concentration of half-maximal effect; % is set by controls: 0 for no effect and ±100 for the full control effect; nearly all actives have a fitted effect of over 65% in size
Numbers without * were called inactive; [ ] = another dose, or the depositor's remark. Shown are actives, neighbours in structure and some others; about 2.3% of the full set was active somewhere. Calls come from the whole dose curve; as a rule, active = well fitted curve in the direction sought with a large enough effect; inconclusive = small, poorly fitted or top-dose-only effect, or another doubt; inactive = no such curve, though single readings can be large; an effect the other way counts as inactive or inconclusive.

Screening Cc1ccc(-c2c[n+]3c(n2-c2ccccc2)CCC3)cc1 returned Nrf2 ARE act 2%, A549 tox-1 -10%, miR-21 act inconclusive, Nrf2 block 6.5µM*, Mito fusion act 2%, FLuc counter 3 2%, A549 tox-2 -5% and ARE-Fluc inh 13µM*.
Screening Cc1ccc(S(=O)(=O)NCC2CCCO2)cc1 (stereo unspecified) returned Nrf2 ARE act 3%, A549 tox-1 11%, miR-21 act 2%, Nrf2 block 26% and Mito fusion act 3%.
Nc1nc(Nc2ccccc2)nc(NCc2ccco2)c1[N+](=O)[O-] was read as Nrf2 ARE act 5%, A549 tox-1 -2%, miR-21 act -12%, Nrf2 block -12% and Mito fusion act inconclusive.
`CCOC(=O)c1c(C)[nH]c(C(=O)OC(C)C(=O)Nc2ccc(C)cc2)c1C` (stereo unspecified) gave Nrf2 ARE act -1%.
For CCNS(=O)(=O)c1ccc2c(c1)n(C)c(=O)n2C the results were Nrf2 ARE act 0%, A549 tox-1 -4%, miR-21 act -1%, Nrf2 block -29% and Mito fusion act 1%.
N#Cc1nc(Nc2cccc(C(F)(F)F)c2)nc(NC2CCCC2)n1 was read as A549 tox-1 -4% and Nrf2 block -6%.
`O=C1Cc2cc(S(=O)(=O)N3CCN(c4ccc(C(F)(F)F)cc4)CC3)ccc2N1` gave A549 tox-1 -25%[92.2 µM] and Nrf2 block inconclusive.
Screening COc1ccc(C(=O)N(Cc2ccccc2)Cc2ccco2)c(O)c1 returned A549 tox-1 2% and Nrf2 block 28%.
O=C(N/N=C/c1sc(N2CCOCC2)nc1-c1ccccc1)c1cccc(S(=O)(=O)N2CCCC2)c1 was read as Nrf2 ARE act 3%, A549 tox-1 inconclusive, miR-21 act inconclusive, Nrf2 block 2.6µM*, Mito fusion act -8%, FLuc counter 3 2%, A549 tox-2 -17% and ARE-Fluc inh 23µM*.
O=c1[nH]c(=O)n(C2OC(CO)C(O)C2O)cc1F (stereo unspecified) was read as Nrf2 ARE act 0%, A549 tox-1 inconclusive, Nrf2 block inconclusive, FLuc counter 3 2%, A549 tox-2 inconclusive and ARE-Fluc inh 0.15µM*.
For O=C(Nc1ccc(N2CCOCC2)cc1)c1ccc(Cl)c(S(=O)(=O)N2CCCC2)c1 the results were Nrf2 ARE act 1%, A549 tox-1 0%, Nrf2 block 9.2µM*, Mito fusion act -1%, FLuc counter 3 -2%, A549 tox-2 -3% and ARE-Fluc inh 7.3µM*.
For CCN(CC)C(=O)c1oc2ccc(S(=O)(=O)N3CCCCCC3)cc2c1C the results were Nrf2 ARE act 2%, A549 tox-1 -5%, miR-21 act 15%, Nrf2 block inconclusive and Mito fusion act 3%.
Screening C=CC[n+]1c(/C=C2\C=Cc3cc(C)ccc3N2CC)ccc2ccccc21 returned Nrf2 ARE act -1%, A549 tox-1 inconclusive, miR-21 act inconclusive, Nrf2 block 4.6µM*, Mito fusion act -3%, FLuc counter 3 -27%, A549 tox-2 15µM* and ARE-Fluc inh 2.3µM*.
`COc1ccc(C2C3=C(CC(C)(C)CC3=O)Oc3ncn(Cc4ccco4)c(=N)c32)cc1` (stereo unspecified) gave Nrf2 ARE act 9%, A549 tox-1 inconclusive, miR-21 act -11%, Nrf2 block 9.2µM*, Mito fusion act -15%, FLuc counter 3 3%, A549 tox-2 -9% and ARE-Fluc inh 9%.
Screening Cc1ccc(C(=O)Nc2ccc(N3CCOCC3)cc2)cc1S(=O)(=O)N1CCCCC1 returned Nrf2 ARE act 0%, A549 tox-1 3%, Nrf2 block inconclusive and Mito fusion act -1%.
Cc1cccc(-c2nc(CCNC(=O)COc3ccccc3)cs2)c1 was read as Nrf2 ARE act 1%, A549 tox-1 12% and miR-21 act -8%.
For CCOC(=O)C1=C(CSc2nc3ccccc3s2)NC(=O)NC1c1ccc(OC)cc1 (stereo unspecified) the results were Nrf2 ARE act 0%, A549 tox-1 inconclusive, miR-21 act 25%, Nrf2 block 5.8µM*, Mito fusion act 25%, FLuc counter 3 -20% and A549 tox-2 inconclusive.
`Clc1ccc(OCCN2CCN(c3ncnc4sccc34)CC2)cc1` gave Nrf2 ARE act -1%, A549 tox-1 -5%, miR-21 act 23%, Nrf2 block 0.26µM*, Mito fusion act 5%, FLuc counter 3 2%, A549 tox-2 -6% and ARE-Fluc inh 0.46µM*.
CCOC(=O)c1ccc(N2C(=O)c3[nH]nc(-c4ccc(OCC)cc4)c3C2c2ccc(OC)cc2OC)cc1 (stereo unspecified) was read as Nrf2 ARE act 0%, A549 tox-1 16%, miR-21 act -1% and Nrf2 block -8%.
Screening c1ccc2c(N=NN3CCCCC3)ccnc2c1 returned FLuc counter 3 -24%, A549 tox-2 -24% and ARE-Fluc inh 5.8µM*.
For Clc1ccc(-c2noc(CSc3nnc(-c4ccncc4)n3-c3ccccc3)n2)cc1 the results were Nrf2 ARE act 3%, A549 tox-1 inconclusive, miR-21 act 23%, Nrf2 block 2.3µM*, Mito fusion act 8%, FLuc counter 3 -9%, A549 tox-2 -9% and ARE-Fluc inh 13µM*.
